Data from PubChem BioAssay (NCI).
This is part of a sample that, as a whole, favours compounds with a hit. Of some 83,000 tested, about 20% had one in any assay.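 Note: values are percent growth. 100 is the growth of untreated cells, values between 100 and 0 indicate rising inhibition; between -100 and 0 indicates cell death.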 The source made the active and inactive calls. Rule for the calls: active = growth percent below 10; inactive = the rest.

System: MDA-MB-468 breast
Assay: NCI-60 one-dose screen, 48 h (100 = growth as untreated, 0 = no growth, -100 = all killed)
Details: 10 µM unless noted

| Compound | growth |
| --- | --- |
| O=[N+]([O-])c1cccc(C2c3ccccc3Oc3ccccc32)c1 | 95.4% (inactive) |
| CCOC(=O)[C@@H]1[C@H](c2ccccc2)[C@H]([N+](=O)[O-])[C@H](c2cn(-c3ccccc3)nc2C)N1Cc1ccccc1 | 82.9% (inactive) |
| COC(=O)[C@@]12OC[C@]34[C@H]([C@@H](O)[C@@H]1O)[C@@]1(C)[C@H](O)C(=O)C=C(C)[C@@H]1C[C@H]3OC(=O)C(OC(C)=O)[C@@H]24 (some centres not stated) | -11.6% (active) |
| O=[N+]([O-])c1ccc(NC(=S)N/N=C/c2cc3ccccc3n3nnnc23)cc1 | 61.7% (inactive) |
| CC1CCc2cc(F)cc3c(=O)c(C(=O)O)cn1c23 (configuration not stated) | 109% (inactive) |
| O=C1CCCN1C1CCN2CCCc3cccc1c32 (configuration not stated) | 118% (inactive) |
| S=C(NCc1ccccc1)NCc1ccccc1 | 101% (inactive) |
| O=C(Nc1ccncc1)C(=O)c1cn(S(=O)(=O)c2cccc(Cl)c2)c2ccccc12 | 31.2% (inactive) |
| O=C1c2cc(Br)ccc2Oc2cc([N+](=O)[O-])ccc2N1c1ccc(I)cc1F | 105% (inactive) |
| Cc1ccc2c(c1)O/C(=C\c1ccc([N+](=O)[O-])o1)C2=O | 23.3% (inactive) |
| O=C(CN1CCN(c2cc(=O)n(-c3ccccc3)c3ccccc23)CC1)Nc1nc(-c2ccc(Cl)cc2)cs1 | 9.61% (active) |
| CC[C@@H]1NC(=O)[C@H]([C@H](O)[C@H](C)C/C=C/c2ccc(CN3C(=O)C(C)=C(C)C3=O)cc2)N(C)C(=O)[C@H](C(C)C)N(C)C(=O)[C@H](CC(C)C)N(C)C(=O)[C@H](CC(C)C)N(C)C(=O)[C@@H](C)NC(=O)[C@H](C)NC(=O)[C@H](CC(C)C)N(C)C(=O)[C@H](C(C)C)NC(=O)[C@H](CC(C)C)N(C)C(=O)CN(C)C1=O | 53.1% (inactive) |
